Laboratory results as given in PubChem BioAssay AID1159580 (chemical genetic matrix, 2015).
Values joined by “and” are separate entries in the source; they are usually repeats but may differ in a detail not shown here. Equal values may be shown once. Out of some 5,500 compounds screened, about 2,000 (36%) were called active. Another 18% or so got no clear call; they are omitted. Rule as the data show it: active = normalized growth mostly below about 0.91 (no sharp cut-off); inconclusive = no clear call, values can overlap the other calls; inactive = mostly above about 0.92. Some of the results follow.

Assay: chemical genetic growth profiling, strain panel (AID 1159580);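 also: tested at 20 µM; growth read once vehicle control cultures reached saturation at 30 °C; 1 = growth at the plate median or of vehicle wells; lower values mean less growth of the strain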
Settings: growth OD

Measured: normalized growth

NC1(C(=O)O)CCC1
inactive: S. cerevisiae deletion strains, locus YAL013W, strain DEP1, stronger effect = lower value 0.911 | S. cerevisiae deletion strains, locus YBR021W, strain FUR4, stronger effect = lower value 0.992 | S. cerevisiae deletion strains, locus YBR229C, strain ROT2, stronger effect = lower value 1.01 | S. cerevisiae deletion strains, locus YCL029C, strain bik1, stronger effect = lower value 0.997 | S. cerevisiae deletion strains, locus YDL035C, strain GPR1, stronger effect = lower value 0.956 | S. cerevisiae deletion strains, locus YDL074C, strain BRE1, stronger effect = lower value 0.836 | S. cerevisiae deletion strains, locus YDL101C, strain DUN1, stronger effect = lower value 0.992 | S. cerevisiae deletion strains, locus YDL134C, strain PPH21, stronger effect = lower value 1.01 | S. cerevisiae deletion strains, locus YDL185W, strain tfp1, stronger effect = lower value 0.974 | S. cerevisiae deletion strains, locus YDL192W, strain arf1, stronger effect = lower value 0.974 | S. cerevisiae deletion strains, locus YDR101C, strain arx1, stronger effect = lower value 0.966 | S. cerevisiae deletion strains, locus YDR150W, strain NUM1, stronger effect = lower value 1 | S. cerevisiae deletion strains, locus YDR162C, strain NBP2, stronger effect = lower value 0.99 | S. cerevisiae deletion strains, locus YDR318W, strain mcm21, stronger effect = lower value 0.963 | S. cerevisiae deletion strains, locus YDR388W, stronger effect = lower value 0.988 | S. cerevisiae deletion strains, locus YDR502C, strain sam2, stronger effect = lower value 0.936 | S. cerevisiae deletion strains, locus YEL061C, strain CIN8, stronger effect = lower value 1 | S. cerevisiae deletion strains, locus YER110C, stronger effect = lower value 0.959 | S. cerevisiae deletion strains, locus YER155C, strain BEM2, stronger effect = lower value 1.03 | S. cerevisiae deletion strains, locus YER167W, strain BCK2, stronger effect = lower value 0.952 | S. cerevisiae deletion strains, locus YGL078C, strain dbp3, stronger effect = lower value 0.996 | S. cerevisiae deletion strains, locus YGL086W, strain mad1, stronger effect = lower value 0.955 | S. cerevisiae deletion strains, locus YGL248W, strain PDE1, stronger effect = lower value 1.01 | S. cerevisiae deletion strains, locus YGR078C, strain PAC10, stronger effect = lower value 0.868 | S. cerevisiae deletion strains, locus YGR135W, strain pre9, stronger effect = lower value 0.915 | S. cerevisiae deletion strains, locus YGR252W, strain gcn5, stronger effect = lower value 0.894 | S. cerevisiae deletion strains, locus YHR030C, strain SLT2, stronger effect = lower value 0.996 and 1 | S. cerevisiae deletion strains, locus YHR079C, strain IRE1 (second series), stronger effect = lower value 0.982 | S. cerevisiae deletion strains, locus YHR079C, strain IRE1, stronger effect = lower value 1.01 | S. cerevisiae deletion strains, locus YHR094C, strain hxt1, stronger effect = lower value 0.992 | S. cerevisiae deletion strains, locus YHR129C, strain ARP1, stronger effect = lower value 0.971 | S. cerevisiae deletion strains, locus YHR200W, strain rpn10, stronger effect = lower value 0.968 | S. cerevisiae deletion strains, locus YIL066C, strain RNR3, stronger effect = lower value 0.966 | S. cerevisiae deletion strains, locus YIL073C, strain SPO22, stronger effect = lower value 0.895 | S. cerevisiae deletion strains, locus YIL125W, strain kgd1, stronger effect = lower value 0.996 | S. cerevisiae deletion strains, locus YIR030C, strain dcg1, stronger effect = lower value 0.988 | S. cerevisiae deletion strains, locus YJL095W, strain BCK1, stronger effect = lower value 0.88 and 0.998 | S. cerevisiae deletion strains, locus YJL134W, strain LCB3, stronger effect = lower value 0.997 | S. cerevisiae deletion strains, locus YJL168C, strain set2, stronger effect = lower value 0.978 | S. cerevisiae deletion strains, locus YJL187C, strain SWE1 (second series), stronger effect = lower value 0.997 | S. cerevisiae deletion strains, locus YJR066W, strain TOR1, stronger effect = lower value 0.932 | S. cerevisiae deletion strains, locus YJR075W, strain HOC1, stronger effect = lower value 0.891 | S. cerevisiae deletion strains, locus YKL009W, strain mrt4, stronger effect = lower value 0.98 | S. cerevisiae deletion strains, locus YKL068W, stronger effect = lower value 0.996 | S. cerevisiae deletion strains, locus YKL085W, strain MDH1 (second series), stronger effect = lower value 1.01 | S. cerevisiae deletion strains, locus YKL085W, strain MDH1, stronger effect = lower value 1.01 | S. cerevisiae deletion strains, locus YKL190W, strain CNB1, stronger effect = lower value 0.981 | S. cerevisiae deletion strains, locus YKR001C, strain vps1, stronger effect = lower value 0.92 | S. cerevisiae deletion strains, locus YLR039C, strain RIC1, stronger effect = lower value 0.991 | S. cerevisiae deletion strains, locus YLR058C, strain SHM2, stronger effect = lower value 1.01 | S. cerevisiae deletion strains, locus YLR102C, strain apc9, stronger effect = lower value 0.986 | S. cerevisiae deletion strains, locus YLR113W, strain HOG1, stronger effect = lower value 0.996 | S. cerevisiae deletion strains, locus YLR262C, strain YPT6, stronger effect = lower value 1.1 | S. cerevisiae deletion strains, locus YLR268W, strain sec22, stronger effect = lower value 0.951 | S. cerevisiae deletion strains, locus YLR330W, strain CHS5, stronger effect = lower value 1 | S. cerevisiae deletion strains, locus YLR342W, strain FKS1 (second series), stronger effect = lower value 0.955 | S. cerevisiae deletion strains, locus YLR371W, strain rom2, stronger effect = lower value 0.995 | S. cerevisiae deletion strains, locus YML016C, strain PPZ1, stronger effect = lower value 0.994 | S. cerevisiae deletion strains, locus YML032C, strain rad52, stronger effect = lower value 0.977 | S. cerevisiae deletion strains, locus YML124C, strain tub3, stronger effect = lower value 0.994 | S. cerevisiae deletion strains, locus YMR078C, strain ctf18, stronger effect = lower value 0.988 | S. cerevisiae deletion strains, locus YMR223W, strain ubp8, stronger effect = lower value 0.935 | S. cerevisiae deletion strains, locus YMR263W, strain SAP30, stronger effect = lower value 0.929 | S. cerevisiae deletion strains, locus YMR307W, strain GAS1, stronger effect = lower value 0.986 | S. cerevisiae deletion strains, locus YNL067W, strain RPL9B, stronger effect = lower value 0.952 | S. cerevisiae deletion strains, locus YNL128W, strain TEP1, stronger effect = lower value 0.986 | S. cerevisiae deletion strains, locus YNL153C, strain GIM3, stronger effect = lower value 0.883 | S. cerevisiae deletion strains, locus YNL183C, strain NPR1, stronger effect = lower value 0.916 | S. cerevisiae deletion strains, locus YNL233W, strain BNI4, stronger effect = lower value 0.92 | S. cerevisiae deletion strains, locus YNL250W, strain rad50, stronger effect = lower value 0.948 | S. cerevisiae deletion strains, locus YNL271C, strain bni1, stronger effect = lower value 0.966 | S. cerevisiae deletion strains, locus YNL298W, strain CLA4, stronger effect = lower value 0.981 | S. cerevisiae deletion strains, locus YNL322C, strain KRE1, stronger effect = lower value 0.997 | S. cerevisiae deletion strains, locus YNR052C, strain pop2, stronger effect = lower value 0.999 | S. cerevisiae deletion strains, locus YOL006C, strain TOP1, stronger effect = lower value 0.934 | S. cerevisiae deletion strains, locus YOL012C, strain htz1 1.73 | S. cerevisiae deletion strains, locus YOL147C, strain pex11, stronger effect = lower value 0.99 | S. cerevisiae deletion strains, locus YOR061W, strain CKA2, stronger effect = lower value 1 | S. cerevisiae deletion strains, locus YOR069W, strain VPS5, stronger effect = lower value 1 | S. cerevisiae deletion strains, locus YOR136W, strain idh2, stronger effect = lower value 0.973 | S. cerevisiae deletion strains, locus YOR144C, strain elg1, stronger effect = lower value 0.994 | S. cerevisiae deletion strains, locus YOR184W, strain ser1, stronger effect = lower value 0.875 | S. cerevisiae deletion strains, locus YOR231W, strain MKK1, stronger effect = lower value 0.989 | S. cerevisiae deletion strains, locus YOR316C, strain cot1, stronger effect = lower value 0.987 | S. cerevisiae deletion strains, locus YPL055C, strain LGE1, stronger effect = lower value 0.876 | S. cerevisiae deletion strains, locus YPL241C, strain CIN2, stronger effect = lower value 0.998 | S. cerevisiae deletion strains, locus YPL256C, strain CLN2, stronger effect = lower value 0.995 | S. cerevisiae deletion strains, locus YPR119W, strain clb2, stronger effect = lower value 0.999 | S. cerevisiae deletion strains, locus YPR141C, strain kar3, stronger effect = lower value 0.981 | S. cerevisiae deletion strains, locus YPR163C, strain tif3, stronger effect = lower value 0.996 | S. cerevisiae deletion strains, locus YPR167C, strain met16, stronger effect = lower value 0.992 | S. cerevisiae deletion strains, strain wtn01, stronger effect = lower value 0.927 | S. cerevisiae strains, strain wild type, stronger effect = lower value 0.925
active: S. cerevisiae deletion strains, locus YGR229C, strain SMI1, stronger effect = lower value 0.717 | S. cerevisiae deletion strains, locus YJR043C, strain POL32, stronger effect = lower value 0.83 | S. cerevisiae deletion strains, locus YLR418C, strain cdc73, stronger effect = lower value 0.732 | S. cerevisiae deletion strains, locus YNL307C, strain MCK1, stronger effect = lower value 0.894
